Source: PubChem (NMMLSC)
RGS4-Gao reg: human RGS4-Galphao interaction regulation | binding response (% of control), % at 10 µM | P09471 | AID 1415 | Multiplexed bead flow cytometry, RGS4-Galphao binding; actives lie on both sides | 220,000 tested, 0.33% active; in the data active means binding response below about 49% or above about 150%; inactive means in between;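 further: fluorescent Galphao activated with aluminum fluoride binding bead-coupled RGS4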
Target sequence (P09471 whole entry, looked up): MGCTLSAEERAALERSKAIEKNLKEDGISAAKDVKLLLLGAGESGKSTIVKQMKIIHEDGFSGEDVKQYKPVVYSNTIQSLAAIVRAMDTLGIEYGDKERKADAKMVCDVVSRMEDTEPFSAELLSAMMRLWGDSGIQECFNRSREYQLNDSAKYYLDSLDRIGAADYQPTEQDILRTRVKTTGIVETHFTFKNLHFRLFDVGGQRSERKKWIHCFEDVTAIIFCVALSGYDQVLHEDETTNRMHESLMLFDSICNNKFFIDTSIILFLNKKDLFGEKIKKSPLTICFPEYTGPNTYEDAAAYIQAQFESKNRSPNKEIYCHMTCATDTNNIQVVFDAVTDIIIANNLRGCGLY
Avidin bead fluor: avidin bead compound fluorescence profile; Avidin beads, compound fluorescence 488/530 nm, flow cytometry; hits give high values; fluorescence (KMESF) at 10 µM; 220,000 tested, 0.38% active; in the data active means fluorescence above about 47
GSH bead fluor: compound fluoresces at 488/530 nm on GSH beads | GSH beads flow cytometry, compound fluorescence 488/530 nm; hits give high values | fluorescence (KMESF) at 10 µM | 190,000 tested, 0.25% active | AID 1776; in the data active means fluorescence above about 89;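 further: glutathione beads carrying GST-tagged Bcl family fusion proteins plus one bare bead set; values are compound well signal with DMSO vehicle wells as background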
RGS16-Gao HTS: RGS16-Galphao interaction regulator (human) | binding response (% of control), % at 10 µM | O15492+P09471 | 220,000 tested, 0.38% active | bead-based flow cytometry RGS16-Galphao binding, fluorescence; actives lie on both sides;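 further: Galphao activated by GDP with aluminum fluoride before binding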
Target sequence (O15492 whole entry, looked up): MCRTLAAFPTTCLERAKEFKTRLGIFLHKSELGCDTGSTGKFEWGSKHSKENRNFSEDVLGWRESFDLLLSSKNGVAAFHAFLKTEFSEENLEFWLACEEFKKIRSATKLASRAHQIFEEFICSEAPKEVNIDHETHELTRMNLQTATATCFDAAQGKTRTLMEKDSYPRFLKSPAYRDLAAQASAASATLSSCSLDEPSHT
Target sequence (P09471 whole entry, looked up): as the sequence (P09471 whole entry, looked up) above
RGS7-Gao reg: modulates binding of RGS7 to human Galphao. Multiplexed bead flow cytometry; actives lie on both sides. binding response (% of control), % at 10 µM. 220,000 tested, 0.35% active; in the data active means binding response below about 49% or above about 150%; inconclusive means no clear call, values can overlap the other calls; inactive means in between;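 further: fluorescent Galphao held in activated GDP-AlF4 state binding bead-coupled RGS7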
RGS8-Gao reg: human RGS8-Galphao interaction regulation. 220,000 tested, 0.34% active. response (percent of control binding), % at 10 µM. multiplexed bead flow cytometry, RGS8-Galphao binding; actives lie on both sides. P09471; in the data active means response below about 60% or above about 140%; inactive means in between;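 further: Galphao activated as the GDP aluminium fluoride complex binding bead-coupled RGS8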
RGS-Gao: RGS4-Galphao interaction regulator (human) | shares compounds with RGS16-Gao HTS | multiplexed bead flow cytometry, RGS–Galpha-o binding | RGS4–Galpha-o binding response, % at 10 µM | 1,600 tested, 99% active;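 further: fluorescently labeled Galpha-o bound to GDP with aluminium fluoride binding biotinylated RGS beads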
Avidin counter: counter-screen: compounds disrupting biotin binding to avidin beads; 1,700 tested, under 10 active; shares compounds with RGS16-Gao HTS; streptavidin beads, fluorescein-biotin binding, flow cytometry; inhibition, % at 10 µM;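 active means inhibition above 50%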;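 further: median green fluorescence of gated singlet beads compared with DMSO control wells; 0% = DMSO wells and 100% = complete loss of bead fluorescence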
RGS8-Gao single: RGS8-Galphao interaction regulation, single point confirmation | shares compounds with RGS16-Gao HTS | bead-based flow cytometry RGS8-Galphao binding, fluorescence; actives lie on both sides | 1,700 tested, 3% active | binding response (% of control), % at 10 µM; in the data active means binding response below about 72% or above about 130%; inactive means in between;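 further: Galphao activated as GDP AlF4 complex before binding bead RGS8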
RGS7-Gao confirm: confirmation of regulators of human RGS7-Galphao interaction; shares compounds with RGS16-Gao HTS; bead-based flow cytometry RGS7-Galphao binding; actives lie on both sides; response (percent of control binding), % at 10 µM; 1,700 tested, 7.8% active; AID 1837; in the data active means response below about 75% or above about 130%; inactive means in between;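 further: fluorescent Galphao activated with GDP and aluminum fluoride binding bead-coupled RGS7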
RGS16-Gao conf: confirmation of regulators of human RGS16-Galphao interaction. 1,700 tested, 4% active. AID 1838. bead-based flow cytometry, RGS16-Galphao binding; actives lie on both sides. response (% of control binding), % at 10 µM. shares compounds with RGS16-Gao HTS; in the data active means response below about 74% or above about 130%; inactive means in between;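 further: Galphao activated as the GDP aluminium fluoride complex binding bead-coupled RGS16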
RGS4-Gao single: RGS4-Galphao interaction regulation, single point confirmation; shares compounds with RGS16-Gao HTS; RGS4-Galphao binding, multiplexed bead flow cytometry; actives lie on both sides; binding response (% of control), % at 10 µM; 1,700 tested, 4% active; AID 1840; in the data active means binding response below about 74% or above about 130%; inactive means in between
RGS19-Gao single: confirmation of regulators of human RGS19-Galphao interaction; shares compounds with RGS16-Gao HTS; bead-based flow cytometry RGS19-Galphao binding; actives lie on both sides; response (percent of control binding), % at 10 µM; 1,700 tested, 5% active; AID 1841; in the data active means response below about 50% or above about 160%; inactive means in between;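 further: 100% = no compound control and 0% = blank background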
Starred values were filed as active, the others as inactive; ! = not confirmed by another sample; [ ] = another dose, or the depositor's remark. Rows were chosen to be rich in hits. Some 1.2% of all compounds tested hit in one or more screens of this group. Unless noted, how the calls were made is not given here.

What do the screens show for `Cc1ccc(-n2c(N)c(C(=O)N3CCOCC3)sc2=S)cc1`?
RGS4-Gao reg: 120.0; Avidin bead fluor: 13; GSH bead fluor: 21; RGS16-Gao HTS: 228.3; RGS7-Gao reg: 119.5; RGS8-Gao reg: 145.9*[activator]; RGS-Gao: 120.0*

How did O=C(Nc1ccc(Cl)cc1)NC1CCS(=O)(=O)C1 (stereo not drawn) do in these assays?
RGS4-Gao reg: 106.0; Avidin bead fluor: 16; GSH bead fluor: 14; RGS16-Gao HTS: 179.9; RGS7-Gao reg: 108.7; RGS8-Gao reg: 113.8

What do the screens show for `O=C(O)c1cc(-c2ccc(Cl)cc2)n(-c2ccc(Cl)cc2)n1`?
RGS4-Gao reg: 102.5; Avidin bead fluor: 24; GSH bead fluor: 7; RGS16-Gao HTS: 107.9; RGS7-Gao reg: 98.1; RGS8-Gao reg: 103.8

Results for C/C(=N\NC(=O)CC#N)C1COc2ccccc2O1 (stereo not drawn) ?
RGS4-Gao reg: 101.5; Avidin bead fluor: 12; GSH bead fluor: 10; RGS16-Gao HTS: 109.5; RGS7-Gao reg: 104.6; RGS8-Gao reg: 103.0

What do the screens show for `O=C(N/N=C/c1cc2c3c(c1O)CCCN3CCC2)c1ccccc1O`?
RGS4-Gao reg: 25.0*; Avidin bead fluor: 1; GSH bead fluor: 9; RGS16-Gao HTS: -13.4; RGS7-Gao reg: 14.8*; RGS8-Gao reg: 42.8*; Avidin counter: -4.3; RGS8-Gao single: 88.5; RGS7-Gao confirm: 83.6; RGS16-Gao conf: 85.2; RGS4-Gao single: 86.2; RGS19-Gao single: 104.0

Results for CCCN1C(=O)c2cccc3c(N4CCCCC4)ccc(c23)C1=O ?
RGS4-Gao reg: 91.5; Avidin bead fluor: 12; GSH bead fluor: 4; RGS16-Gao HTS: 18.2*; RGS7-Gao reg: 89.6; RGS8-Gao reg: 74.9; RGS-Gao: 91.5*; Avidin counter: 1.4; RGS8-Gao single: 99.7; RGS7-Gao confirm: 103.4; RGS16-Gao conf: 99.5; RGS4-Gao single: 102.7; RGS19-Gao single: 98.6

Results for O=C(CCn1nnc2ccccc21)NNC(=O)C1CCCCC1 ?
RGS4-Gao reg: 94.3; Avidin bead fluor: 14; GSH bead fluor: 12; RGS16-Gao HTS: 94.6; RGS7-Gao reg: 90.7; RGS8-Gao reg: 96.0

Results for OCCN1CCN(c2cc(C(F)(F)F)nc3c(F)cccc23)CC1 ?
RGS4-Gao reg: -9.0*; Avidin bead fluor: -1; RGS16-Gao HTS: -6.6*; RGS7-Gao reg: inconclusive; RGS8-Gao reg: 10.8*; Avidin counter: -0.5; RGS8-Gao single: 101.8; RGS7-Gao confirm: 99.5; RGS16-Gao conf: 103.1; RGS4-Gao single: 99.8; RGS19-Gao single: 107.1

Results for COC(=O)c1sc(NC(=O)C2CCCO2)c(C(=O)OC)c1C (stereo not drawn) ?
RGS4-Gao reg: 99.4; Avidin bead fluor: 7; GSH bead fluor: 32; RGS16-Gao HTS: 82.9; RGS7-Gao reg: 99.1; RGS8-Gao reg: 96.7

What do the screens show for `COC(=O)c1cccc(NC(=O)c2nn(C(C)C)c(=O)c3ccccc23)c1`?
RGS4-Gao reg: 103.7; Avidin bead fluor: 8; GSH bead fluor: 11; RGS16-Gao HTS: 99.3; RGS7-Gao reg: 98.7; RGS8-Gao reg: 98.8

Results for CCOC(=O)N1CCN(C(=O)CCCn2c(=S)[nH]c3ccccc3c2=O)CC1 ?
GSH bead fluor: 45; Avidin counter: 0.4; RGS8-Gao single: 102.2; RGS7-Gao confirm: 98.2; RGS16-Gao conf: 106.8; RGS4-Gao single: 102.8; RGS19-Gao single: 102.5

What do the screens show for `O=C(CN1CCN(Cc2ccc(Cl)cc2)C1=O)NCCCN1CCOCC1`?
RGS4-Gao reg: 18.2*; Avidin bead fluor: -1; GSH bead fluor: 19; RGS16-Gao HTS: 13.2*; RGS7-Gao reg: 8.9*; RGS8-Gao reg: 14.4*; Avidin counter: 1.6; RGS8-Gao single: 99.8; RGS7-Gao confirm: 99.5; RGS16-Gao conf: 101.5; RGS4-Gao single: 101.7; RGS19-Gao single: 99.7

Results for S=c1[nH]nc(-c2ccncc2)n1/N=C/c1cccc(Cl)c1 ?
RGS4-Gao reg: 100.0; Avidin bead fluor: 8; RGS16-Gao HTS: 101.3; RGS7-Gao reg: inconclusive; RGS8-Gao reg: 101.2

What do the screens show for `CCc1nc(SCc2cccnc2)[nH]c(=O)c1C`?
RGS4-Gao reg: 108.4; Avidin bead fluor: 13; GSH bead fluor: 9; RGS16-Gao HTS: 308.6*[activator]; RGS7-Gao reg: 105.4; RGS8-Gao reg: 124.3; RGS-Gao: 108.4*; Avidin counter: 0.6; RGS8-Gao single: 92.5; RGS7-Gao confirm: 91.2; RGS16-Gao conf: 90.7; RGS4-Gao single: 92.4; RGS19-Gao single: 68.3

How did CC(C)Sc1nnc(CNC(=O)C23CC4CC(CC(C4)C2)C3)n1C1CCCCC1 do in these assays?
RGS4-Gao reg: 103.6; Avidin bead fluor: 11; GSH bead fluor: 12; RGS16-Gao HTS: 107.7; RGS7-Gao reg: 106.3; RGS8-Gao reg: 102.2

How did Cc1ccccc1CSc1nn2c(=O)c(C)nnc2s1 do in these assays?
RGS4-Gao reg: 115.6; Avidin bead fluor: 40; GSH bead fluor: 14; RGS16-Gao HTS: 127.0; RGS7-Gao reg: 211.2*[activator]; RGS8-Gao reg: 84.5; RGS-Gao: 115.6*; Avidin counter: 2.0; RGS8-Gao single: 101.1; RGS7-Gao confirm: 96.0; RGS16-Gao conf: 103.2; RGS4-Gao single: 93.8; RGS19-Gao single: 92.0
